Most compounds without a hit are left out; they make up all but 19% or so of the library.
IL-1B inflam inh: inflammasome signaling inhibition, IL-1 beta readout | THP-1 LPS/ATP IL-1B secretion, AlphaLISA, 16 h; active compounds read low | activity change, % at 57.5 µM | 4.7% of 360,000 active | AID 743279; in the data active means activity change below about -50%; inconclusive means mostly about -30% to -49%; further: on the % scale 0 is the no-effect control and ±100 the full control effect
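THP-1 cells pretreated 1 hr with compounds (up to 57.5 uM final), then stimulated with LPS (250 ng/mL final) plus ATP (1.25 mM final); secreted IL-1B measured by AlphaLISA after 16 hr, decreased signal indicating inhibition.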
DT40 TDP1 CPT: DT40-hTDP1 cell growth loss with CPT; chicken DT40 Tdp1-/-;hTDP1 cells + 20 nM CPT, ATP luminescence, 48 h; 12% of 420,000 active; Potency, µM (top dose mostly 46.2 µM), for inactives: at the top dose activity change, negative = growth inhibition, hits mostly inhibitors; further: potency means the concentration at half of the fitted maximal effect; on the % scale 0 is the no-effect control and ±100 the full control effect; nearly all actives have a fitted effect of over 55% in size
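Cell growth measured by CellTiter-Glo luminescence after a minimum 48 h, 37 C compound exposure with 20 nM CPT in Tdp1-knockout DT40 cells stably expressing hTDP1, seeded 400/well; qHTS titration format.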
SW480 rereplic: DNA re-replication induction in SW480 cells. SW480 DNA re-replication, Hoechst DNA content imaging, 48 h. Potency, µM (highest dose often 46.1 µM), for inactives: top-dose re-replication activation, actives largely listed as activators. 1.8% of 340,000 active; further: potency means the concentration at half of the fitted maximal effect; % of control where 0% means no effect; nearly all actives have a fitted effect of over 55% in size
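Image-based read-out: total Hoechst fluorescence of nuclei (405 nm excitation, 500-530 nm emission), with hits raising the fraction of high-intensity nuclei. SW480 colon cells incubated 48 hr with compounds at 37 C.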
MCF10A rereplic: DNA re-replication induction in MCF 10a cells; AID 624296; 2.9% of 350,000 active; MCF 10A DNA re-replication, Hoechst nuclear intensity, 48 h; Potency, µM (titrated, usually from 46.1 µM), for the others: at the highest dose activity, positive = re-replication, actives largely listed as activators; further: potency means the concentration at half of the fitted maximal effect; % of control where 0% means no effect; nearly all actives have a fitted effect of over 50% in size
BCR signal inh: inhibitors of chronic active B-cell receptor signaling; ABC-DLBCL IkBa-CBG/CBR reporter, luminescence ratio, 4 h; Potency, µM (series often up to 46.1 µM), inactives show at the highest dose activity change, negative = inhibition, actives largely listed as inhibitors; 0.05% of 340,000 active; AID 493014; active means well fitted inhibition curve with a large enough effect in the signal ratio, with a control signal flat, not every such curve was filed as active; inconclusive means small, poorly fitted or top-dose-only effect, or effect the other way, or a change in a side signal; the % refers to the signal ratio;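 further: potency means the concentration at half of the fitted maximal effect; plate controls were basal doxycycline-induced cells for no effect and cells given 10 µM MG132 for full effect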
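Compounds up to 46 uM were incubated four hours with TMD8 cells whose green CBG68 luciferase is fused to IkappaBalpha; red CBR luminescence normalised the signal, and concentration-effect curves were fitted to fusion, red and ratio data.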
DT40 TDP1 no CPT: qHTS for Inhibitors of human tyrosyl-DNA phosphodiesterase 1 (TDP1): qHTS in cells in absence of CPT; DT40 Tdp1-/- hTDP1 cells, no CPT, ATP luminescence, 48 h; Potency, µM (titrated, usually from 46.2 µM), for inactives: top-dose activity change, negative = growth inhibition, hits mostly inhibitors; 15% of 420,000 active; AID 686978, 2013; further: potency means the concentration at half of the fitted maximal effect; on the % scale 0 is the no-effect control and ±100 the full control effect; nearly all actives have a fitted effect of over 55% in size
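Luminescent ATP content (CellTiter-Glo) served as the growth readout. Knockout chicken DT40 cells expressing human TDP1 were exposed to compounds without camptothecin for a minimum 48 hr at 37 °C.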
* = called active by the depositor; ? = inconclusive; · = not tested or not shown. Unless noted, the call rests on the fitted dose curve; in most records, active means well fitted curve in the direction sought with a large enough effect; inconclusive means small, poorly fitted or top-dose-only effect, or another doubt; inactive means no such curve, though single readings can be large; an effect the other way counts as inactive or inconclusive.

SMILES	IL-1B inflam inh	DT40 TDP1 CPT	SW480 rereplic	MCF10A rereplic	BCR signal inh	DT40 TDP1 no CPT
O=C(Nc1c(C(=O)c2ccccc2)oc2ccccc12)c1cc(-c2ccccc2O)n[nH]1	-11	21µM*	?	?	?	18µM*
CCc1nc2ccc(C(=O)N(C)CCN(C)C)cn2c1N(C)CCC(C)C	-11	5%	·	·	·	?
CC(OC(=O)c1ccc(O)cc1)C(=O)Nc1ccc(Oc2ccccc2)cc1 (configuration not stated)	-16	?	?	?	?	21µM*
O=C(NCC12CC3CC(CC(C3)C1)C2)c1cc2nc(-c3ccc(F)cc3)cc(C(F)(F)F)n2n1	·	4%	·	·	2%	-12%
CCOC(=O)[C@]12CCC=C1N(Cc1ccco1)C(=O)[C@H](CC(=O)N1CCOCC1)C2	3	2%	·	·	·	0%
CCCS(=O)(=O)N1CCN(Cc2ccc(OCc3ccccc3)c(OC)c2)CC1	-73*	?	6%	-7%	·	?
O=C(Cc1ccsc1)Nc1ccccc1F	-5	12%	-4%	28%	?	-20%
Cc1nc(N2CCN(C(=O)c3ccco3)CC2)c2c3c(sc2n1)CC(C)CC3 (configuration not stated)	-7	21µM*	-169%	?	?	16µM*
CC(C)(C)OC(=O)C(C)(C)O/N=C(\C(=O)O)c1csc(N)n1	10	10%	-7%	-2%	6%	2%
O=C(Nc1ccccc1)c1nc[nH]c1C(=O)NCCCCNC(=O)c1[nH]cnc1C(=O)Nc1ccccc1	-16	6.5µM*	6%	-3%	5%	12µM*
COc1cccc(NC(=O)COc2ncnc3sc(C)c(C)c23)c1	9	10%	-9%	-4%	?	-8%
Cc1cnc(C(=O)N2CCCC(N3CCN(c4ccccc4C)CC3)C2)cn1 (configuration not stated)	13	18µM*	0%	-2%	2%	?
COc1ccc(OC)c(C(O)c2ncc(-c3ccccc3OC)[nH]2)c1 (configuration not stated)	9	?	·	·	·	?
Cc1cc([N+](C)(C)C)cc(C)c1/C=C/c1ccnc2ccccc12	·	3.5µM*	·	·	·	3.2µM*
Cc1ccc2c(c1)N=C(c1ccc(Cl)cc1)CO2	11	?	10%	26%	?	23µM*
Oc1cccc2ccc(/C=C/c3ccccc3Br)nc12	62	6.5µM*	6.5µM*	?	?	5.8µM*
COc1ccc(-n2cc(CN3CCCC3)c(-c3cccc(F)c3)n2)cc1	-77*	?	16%	?	-8%	21µM*
COc1cccc(NC(=O)C2(C)CCN2Cc2cccc(OC)c2F)c1 (configuration not stated)	-17	?	·	·	·	21µM*
O=C1CN(C(=O)c2ccccc2)C(c2ccccc2)c2cc(F)ccc2N1 (configuration not stated)	3	1%	-7%	2%	1%	-5%
C/C(=N\Nc1ccc(C(=O)O)cc1)c1ccc(S(=O)(=O)NCc2ccco2)cc1	41	-6%	0%	0%	?	3%
CC(C)NS(=O)(=O)c1ccc(OCC(=O)N2CCN(c3ccccc3)CC2)cc1	21	-5%	-10%	-2%	5%	?
Cc1ccc(Oc2ncccc2C(=O)NCC(=O)O)cc1	10	4%	-2%	0%	-1%	-4%
CN(C)CCC1(c2ccccc2)CCN(C)C1=O (configuration not stated)	8	-12%	·	·	·	0%
Cc1ccc(OCC(=O)NCC(=O)OCc2cc(=O)n3nc(CC(C)C)sc3n2)cc1	·	-24%	·	·	·	-20%

Screens deposited in PubChem by National Center for Advancing Translational Sciences (NCATS).
